Measurements: PubChem BioAssay
A number with no mark means an inactive call. The source made the active and inactive calls.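 Rule for the calls: active = inhibition of the reporter signal at or above 50%; inactive = inhibition below 50%.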

Assay: inhibitors of poly I:C-induced TLR3 signaling, primary screen, cell-based, poly I:C stimulus, luciferase, 10K MLSCN set (AID 602277)
Conditions: HEK293-TLR3 RL24 IRF3 luciferase reporter, at 10 µM, hits give high values

| SMILES | inhibition |
| --- | --- |
| CC1Cc2nc(SCC(=O)Nc3nccs3)n(C)c(=O)c2S1 (centres undefined) | 28.2% |
| CCOc1cc(-c2nc(-c3ccc(C)nc3OCC)no2)cc(OCC)c1OCC | -40.1% |
| CCn1c(C(C#N)/C(=N\S(=O)(=O)c2cccs2)c2ccccc2)nc2ccccc21 (centres undefined) | 40.9% |
| O=C(c1cnn2c1NC(c1ccco1)CC2C(F)(F)F)N1CCN(c2cccc(Cl)c2)CC1 (centres undefined) | 19.8% |
| Oc1ccc(Cl)cc1-c1cc(-c2ccccc2)n[nH]1 | -37% |
| Cc1cccc(-c2cc3nc4c(c(N5CCOCC5)n3n2)CCCC4)c1 | 33.5% |
| CCc1nnc(NC(=O)c2cc3ccccc3oc2=O)s1 | -77.5% |
| O=C(CCS(=O)(=O)c1cccc2nonc12)Nc1cccc2c1CCCC2 | 5.02% |
| Cc1nn(-c2ccc(F)cc2)c2c1cc(C#N)c1nc3ccccc3n12 | 23.6% |
| Oc1c(C(c2ccccc2)N2CCc3ccccc3C2)sc2ncnn12 (centres undefined) | 30.7% |
| O=C1CN(C(=O)COC(=O)c2ccccc2NC(=O)c2ccco2)c2ccccc2N1 | -17.5% |
| COc1cccc(-c2noc(C3CCCN(C(=O)Cc4ccccc4)C3)n2)c1 (centres undefined) | 14.1% |
| CCCCCn1c(CN2CCN(C)CC2)nc2c1c(=O)n(C)c(=O)n2C | 43.6% |
| CC(C)OC(=O)c1cccc(C(=O)O)n1 | 12.7% |
| CC1CCCCN1CCNS(=O)(=O)c1ccc2c(c1)oc(=O)n2C (centres undefined) | 18.5% |
| CCCc1nnc2n1N=C(c1ccc(-c3cc(Cl)ccc3Cl)o1)CS2 | 29.1% |
| COc1cccc(CNc2nc3nc(C)c(Cl)c(C)n3n2)c1 | 98.2% (active) |
| COc1ccc(CNc2nc(NCc3ccc(OC)cc3)n(S(C)(=O)=O)n2)cc1 | -1.73% |
| COc1cccc(NC(=O)N(Cc2ccco2)C(C)c2cccs2)c1 (centres undefined) | 15.1% |
| Cc1nnc(SCC(=O)NCc2ccccc2)s1 | 30.9% |
| O=C(c1ccco1)N1CCN(CC2CC3C=CC2C3)CC1 (centres undefined) | -20% |
| CCOC(=O)CSc1nnc2n1C(C)(C)Cc1ccccc1-2 | -27.1% |
| CCN(CC)CCN1C(=O)C(=O)/C(=C(/O)c2c(C)[nH]c(C(=O)OC)c2C)C1c1ccccc1OC (centres undefined) | 34.9% |
| CCOC(=O)C(C)(C)Sc1nc2c(cnn2-c2ccc(C)cc2)c(=O)[nH]1 | 34% |
